Consider 15 compounds from PubChem BioAssay.

For part of these data: Results with a measured potency or affinity are listed apart. The source made the active and inactive calls.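 Rule for the calls, unless noted: active = earlier screen potentiator hit that boosts the TRPC4 ion channel at some dose, with a dose response; inactive = no potentiation, no dose response, or not a prior hit.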

The subject of assay [1] is TRPC4 beta (transient receptor potential cation channel C4), mouse. Description: activators of mouse TRPC4 channel, confirmation, cell-based, Fluo4 calcium, HEK293 TRPC4beta/mu-opioid, duplicates, 10 µM (AID 2426;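 active = fluorescence ratio normalized to control raised more than 50% in primary screen plus both repeat runs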;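 for activation: percent rise of integrated ratio over buffer wells lacking compound which define 0%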). The settings on record: Fluo4 calcium fluorescence, at 10 µM; hits give high values.
Assay [2] relates to transient receptor potential cation channel C4 beta (TRPC4), mouse. Kind of assay: activators of mouse TRPC4 channel, confirmation, cell-based, second round, Fluo4, HEK293 TRPC4beta/mu-opioid, 1 µM (AID 2461;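 active = primary screen active and over 50% activation in each of two duplicate runs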;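 for activation: 0% = wells without test compound as baseline of integrated fluorescence ratio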). Particulars: Fluo4 calcium fluorescence, at 1 µM; hits give high values.
Assay [3] concerns TRPC4 (transient receptor potential cation channel C4 beta), mouse. Kind of assay: positive allosteric modulators of mouse TRPC4, confirmation, cell-based, second round, Fluo-4, HEK293 TRPC4beta/mu-opioid, 1 µM (AID 2554;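 active = primary screen hit whose fluorescence ratio, in both repeats, exceeds the weak agonist control mean by 3 SD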). The settings on record: DAMGO EC20, Fluo-4 calcium flux, at 1 µM; hits give high values. On the technique in general: Calcium flux is commonly read through the fluorescence of an indicator in the cells.

Assay [4] concerns TRPC4 beta (transient receptor potential cation channel C4), mouse. Kind of assay: positive allosteric modulators of mouse TRPC4, confirmation, cell-based, Fluo-4, HEK293 TRPC4beta/mu-opioid (AID 2555;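 active = primary screen hit whose calcium fluorescence ratio, in both repeats, exceeds the weak agonist control mean by 3 SD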). The settings on record: DAMGO EC20, Fluo-4 calcium flux, at 10 µM; hits give high values.
For assay [5], the target named is Short transient receptor potential channel 4 (Mus musculus) (UniProt Q9QUQ5). Kind of assay: inhibitors of mouse TRPC4 channel, confirmation, cell-based, Fluo4, HEK293 TRPC4beta/mu-opioid (AID 2636;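 active = calcium signal cut by more than 3 SD below the full-agonist control yet still positive, in both repeats and the earlier primary screen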). The settings on record: DAMGO, Fluo4 calcium flux, at 10 µM; hits give high values.
Sequence of Short transient receptor potential channel 4 (Mus musculus) (Q9QUQ5 whole entry, looked up): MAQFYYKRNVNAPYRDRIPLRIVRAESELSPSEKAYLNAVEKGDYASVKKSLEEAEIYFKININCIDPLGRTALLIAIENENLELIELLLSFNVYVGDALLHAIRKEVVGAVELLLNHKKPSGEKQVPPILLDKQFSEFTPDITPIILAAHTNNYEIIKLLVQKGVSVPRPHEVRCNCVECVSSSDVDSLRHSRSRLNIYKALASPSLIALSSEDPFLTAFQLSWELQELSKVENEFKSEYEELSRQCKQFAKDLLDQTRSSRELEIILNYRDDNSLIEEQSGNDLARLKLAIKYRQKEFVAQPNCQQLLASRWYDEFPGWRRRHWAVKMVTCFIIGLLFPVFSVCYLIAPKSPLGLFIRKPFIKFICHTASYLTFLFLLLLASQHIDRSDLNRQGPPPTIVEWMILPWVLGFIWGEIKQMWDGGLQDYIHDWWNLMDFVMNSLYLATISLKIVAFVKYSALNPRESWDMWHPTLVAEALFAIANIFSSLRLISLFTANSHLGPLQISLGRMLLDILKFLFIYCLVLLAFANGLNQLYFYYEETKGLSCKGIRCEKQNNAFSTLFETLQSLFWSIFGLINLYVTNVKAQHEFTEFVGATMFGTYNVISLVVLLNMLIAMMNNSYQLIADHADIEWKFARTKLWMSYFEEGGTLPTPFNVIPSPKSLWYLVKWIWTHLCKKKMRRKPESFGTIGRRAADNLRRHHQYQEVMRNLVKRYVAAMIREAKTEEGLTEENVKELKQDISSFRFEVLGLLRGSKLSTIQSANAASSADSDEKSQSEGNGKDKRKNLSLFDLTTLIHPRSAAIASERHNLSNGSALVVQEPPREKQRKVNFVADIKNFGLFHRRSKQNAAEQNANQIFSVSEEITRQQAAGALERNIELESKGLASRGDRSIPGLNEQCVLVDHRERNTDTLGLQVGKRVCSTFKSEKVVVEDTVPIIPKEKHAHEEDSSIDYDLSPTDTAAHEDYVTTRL
The target is the same in assay [6]. Description: inhibitors of mouse TRPC4 channel, confirmation, cell-based, second round, Fluo4, HEK293 TRPC4beta/mu-opioid, 1 µM (AID 2637;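 active = calcium signal ratio cut to more than 3 SD under the fully stimulated control mean yet still positive, in both repeats and the primary screen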). The settings on record: Fluo4 calcium flux, DAMGO, at 1 µM; hits give high values.
Assay [7] shares this target. Kind of assay: TRPC4 positive allosteric modulators, dose response, cell-based, HEK293 TRPC4/mu-opioid, Fluo-4 calcium, EC20 DAMGO (AID 434941).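 Note: calcium entry triggered by an EC20 dose of DAMGO at the co-expressed mu-opioid receptor.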
Assay [8] has the same target. Description: mouse TRPC4 channel inhibitors, dose response, cell-based, HEK293 TRPC4/mu-opioid, Fluo-4 calcium (AID 434942;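 active = primary screen inhibitor hit that blocks the TRPC4 channel at some tested dose, yielding a dose curve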).
In assay [9] the target is Short transient receptor potential channel 6 (Mus musculus) (UniProt Q61143). Kind of assay: inhibition of mouse TRPC6 channel, confirmation, selectivity assay for TRPC4 inhibitor project, cell-based, HEK293, membrane potential dye, duplicate (AID 434948;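 active = active in primary screen and both duplicates, each dropping signal beyond three positive-control SD with fluorescence still positive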). Particulars: HEK293 TRPC6, membrane potential dye fluorescence, at 10 µM, stimulated with maximal-effect acetylcholine; hits give high values.
Sequence of Short transient receptor potential channel 6 (Mus musculus) (Q61143 whole entry, looked up): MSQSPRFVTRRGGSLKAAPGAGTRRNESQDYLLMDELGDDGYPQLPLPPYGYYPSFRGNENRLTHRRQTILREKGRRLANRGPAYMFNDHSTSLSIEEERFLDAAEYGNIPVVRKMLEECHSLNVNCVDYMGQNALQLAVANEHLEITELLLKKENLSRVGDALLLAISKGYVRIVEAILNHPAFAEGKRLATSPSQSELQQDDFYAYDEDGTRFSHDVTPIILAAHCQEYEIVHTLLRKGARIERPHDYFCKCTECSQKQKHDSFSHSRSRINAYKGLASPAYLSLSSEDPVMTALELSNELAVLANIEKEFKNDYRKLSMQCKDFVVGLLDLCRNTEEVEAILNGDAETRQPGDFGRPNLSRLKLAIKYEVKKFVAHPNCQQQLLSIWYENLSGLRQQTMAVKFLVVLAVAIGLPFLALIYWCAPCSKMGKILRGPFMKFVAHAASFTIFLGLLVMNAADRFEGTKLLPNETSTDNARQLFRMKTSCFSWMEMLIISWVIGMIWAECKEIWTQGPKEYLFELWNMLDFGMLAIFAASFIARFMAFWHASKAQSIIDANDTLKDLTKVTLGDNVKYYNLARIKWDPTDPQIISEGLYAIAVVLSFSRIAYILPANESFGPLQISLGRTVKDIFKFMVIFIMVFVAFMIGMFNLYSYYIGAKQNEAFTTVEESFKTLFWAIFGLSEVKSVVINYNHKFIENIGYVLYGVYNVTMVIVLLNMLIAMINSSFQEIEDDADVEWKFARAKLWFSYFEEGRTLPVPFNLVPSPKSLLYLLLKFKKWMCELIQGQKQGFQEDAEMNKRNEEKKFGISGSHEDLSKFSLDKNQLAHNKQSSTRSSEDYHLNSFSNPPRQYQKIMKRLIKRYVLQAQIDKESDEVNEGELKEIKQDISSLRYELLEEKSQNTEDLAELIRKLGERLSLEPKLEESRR

For assay [10] the target is unchanged. Description: activation of mouse TRPC6 channel, confirmation, selectivity assay for TRPC4 activator project, cell-based, HEK293, membrane potential dye, duplicate (AID 434950;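 active = membrane potential signal rise above negative control mean plus 3 SD in both duplicates, also active in the earlier TRPC4 screen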;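 for activation: 0% = buffer only wells and 100% = acetylcholine maximal-effect wells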). The settings on record: HEK293 TRPC6, membrane potential fluorescence, at 10 µM; hits give high values.
The target is the same in assay [11]. Kind of assay: TRPC6 potentiation by TRPC4 potentiator hits, confirmation, selectivity assay for TRPC4 potentiator project, HEK293 cells, membrane potential dye, duplicate (AID 434952;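 active = compound raising the membrane signal above positive-control mean plus 3 SD in both repeats, and a primary screen hit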). Particulars: HEK293 TRPC6, membrane potential dye fluorescence, at 10 µM, maximal acetylcholine added after compound; hits give high values.
Assay [12] has as its target Short transient receptor potential channel 4 (Mus musculus) (UniProt Q9QUQ5). Kind of assay: calcium flux activators in TRPC4/5HT1a cells, counter-screen for TRPC4 activator project, cell-based, second counter screen, HEK293 TRPC4/5HT1a, Fluo-4 (AID 434977;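 active = calcium signal rise above buffer-control mean plus 5 SD in both duplicates, and also a hit in the primary screen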;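 for activation: plate controls were assay buffer for no effect and maximal serotonin response for full effect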). The settings on record: Fluo-4 calcium flux, at 10 µM; hits give high values.
Assay [13] is described as follows: calcium flux inhibitors in TRPC4/5HT1a cells, confirmation, counter-screen for TRPC4 inhibitor project, cell-based, second counter screen, HEK293 TRPC4/5HT1a, Fluo-4 (AID 434978;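 active = primary screen active whose calcium signal fell more than 3 SD beyond the full-serotonin control mean in both duplicate plates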;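 note: serotonin given first at submaximal then at maximal dose after compound preincubation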). Particulars: Fluo-4 calcium flux, at 10 µM, serotonin added to trigger calcium flux; hits give high values.
Assay [14] has as its system TRPC4 (mouse), co-expressed with 5HT1a in HEK293. Description: calcium flux potentiators in TRPC4/5HT1a cells, confirmation, counter-screen for TRPC4 potentiator project, cell-based, second counter screen, HEK293 TRPC4/5HT1a, Fluo-4 (AID 434979;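 active = signal rise over 3 SD above mean of control wells given weak agonist, in both repeats and first screen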). Particulars: Fluo-4 calcium flux, at 10 µM, serotonin added at its EC20 dose; hits give high values.
Assay [15] can be described thus: calcium flux activation in mu-opioid HEK293 cells, confirmation, counter-screen for TRPC4 activator project, cell-based, HEK293 mu-opioid receptor line (AID 449723;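 active = hit in primary screen, with calcium signal over 5 SD above buffer well mean in both duplicates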;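 note: counter screen cells carry the mu-opioid receptor alone and lack TRPC4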). The settings on record: Fluo-4 calcium fluorescence, at 10 µM; hits give high values.
Assay [16] can be described thus: calcium flux enhancement in mu-opioid HEK293 cells, confirmation, counter-screen for TRPC4 allosteric potentiator project, cell-based, HEK293 mu-opioid receptor line (AID 449724;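 active = calcium signal rise more than 3 SD above the low-dose agonist control mean, in both duplicate plates and the primary screen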;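 note: HEK293 cells carrying mu-opioid receptor only with no TRPC4 channel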). The settings on record: Fluo-4 calcium flux, at 10 µM, compound added before EC20 DAMGO stimulus; hits give high values.

Consider `Cc1sc2nc(CSc3ccccc3)nc(NCCN(C)C)c2c1C`, for which the activation in assay [1] was 173% (active); in assay [12], 15.2% (active). The outcome in [2], in assay [3], in assay [4], in [5], in [6] and in [7] was inactive. Also, the outcome in [8], in assay [9], in [10], in assay [11], in assay [13] and in assay [14] was inactive. The result in [15] and in assay [16] was inactive.

As for `Cn1c(CN2CCN(c3cccc(Cl)c3)CC2)nc2ccccc21`, the activation in assay [1] was 119% (active); in assay [10], 49% (active). Further, the result in [2], in assay [3], in assay [4], in assay [5], in [6] and in assay [7] was inactive. In addition, the result in assay [8], in assay [9], in assay [11], in assay [12], in [13] and in assay [14] was inactive. The outcome in [15] and in assay [16] was inactive.

On to `Cc1nc(NCC(c2ccccc2)N(C)C)c2c(C)c(C)sc2n1` (stereo not given), for which the activation in assay [1] was 204% (active); in [2], 78% (active); in [12] it was 27.8% (active). Also, the outcome in assay [3], in [4], in assay [5], in assay [6], in [7] and in assay [8] was inactive. The outcome in assay [9], in assay [10], in assay [11], in assay [13], in assay [14] and in assay [15] was inactive. In addition, the result in assay [16] was inactive.

With `O=C(CCC1CCCC1)c1c(O)c2ccccc2oc1=O`, the activation in assay [1] is 222% (active); in assay [10], 25% (active); in assay [12], 19.6% (active); in [15], 51.5% (active). Besides, the result in [2], in [3], in assay [4], in assay [5], in [6] and in assay [7] was inactive. Besides, the outcome in assay [8], in assay [9], in [11], in [13], in assay [14] and in assay [16] was inactive.

With `NC(=O)C1CCCN(CC(O)COCc2ccc(Cl)cc2)C1` (stereo not given), the activation was 140% (active) in assay [1], 133% (active) in [2], 31.5% (active) in assay [10] and 69.7% (active) in [12]. For the same compound, the outcome in assay [3], in assay [4], in [5], in assay [6], in assay [7] and in assay [8] was inactive. For the same compound, the call in assay [9], in assay [11], in assay [13], in [14], in assay [15] and in assay [16] was inactive.

With `CN(C)C(CNC(=O)C1CC(=O)N(Cc2ccccc2)C1)c1ccccc1` (stereo not given), the activation in [1] was 90% (active). In addition, the outcome in [2], in [3], in assay [4], in assay [5], in assay [6] and in [7] was inactive. The result in assay [8], in assay [9], in assay [10], in assay [11], in [12] and in assay [13] was inactive. Also, the result in assay [14], in assay [15] and in [16] was inactive.

As for `Cc1ccc(-n2cc(CNCCc3ncc(C)[nH]3)c(-c3ccc(F)cc3)n2)cc1`, the values for the activation in [1] and in [12] were 177% (active) and 14.9% (active), respectively. Further, the outcome in [2], in assay [3], in assay [4], in assay [5], in assay [6] and in [7] was inactive. The outcome in assay [8], in [9], in assay [10], in [11], in assay [13] and in assay [14] was inactive. In addition, the result in assay [15] and in assay [16] was inactive.

Consider `COc1cccc(C(=O)N(C)CC2CCN(CCc3cccc(C(F)(F)F)c3)CC2)c1`, for which the figures for the activation in assay [1], in assay [2] and in assay [10] were 93% (active), 77% (active) and 62.5% (active), respectively. Besides, the result in assay [3], in [4], in [5], in [6], in assay [7] and in assay [8] was inactive. Further, the outcome in assay [9], in assay [11], in [12], in assay [13], in [14] and in assay [15] was inactive. The result in [16] was inactive.

Take `Cc1nc(/N=C(\N)NC(=O)NC2CCCCC2)nc2ccccc12`: the activation is 99% (active) in assay [1], 66% (active) in assay [2] and 36.2% (active) in [12]. Also, the outcome in assay [3], in assay [4], in assay [5], in [6], in [7] and in assay [8] was inactive. In addition, the compound was called inactive in assay [9], in assay [10], in [11], in [13], in assay [14] and in assay [15]. The result in assay [16] was inactive.

`O=C(COc1ccc(Br)cc1CNC1CCCC1)Nc1ccccc1`: the activation in assay [1] is 175% (active); in assay [10], 29.5% (active). Also, the outcome in [2], in assay [3], in [4], in assay [5], in assay [6] and in [7] was inactive. The outcome in assay [8], in assay [9], in assay [11], in assay [12], in assay [13] and in assay [14] was inactive. Moreover, the result in assay [15] and in assay [16] was inactive.

Take `O=S(=O)(c1ccc(Cl)cc1)N1CCN2CCCC2C1` (stereo not given): the activation in assay [1] is 103% (active); in [10] it was 27% (active); in assay [12], 18.1% (active). The result in assay [2], in [3], in [4], in assay [5], in assay [6] and in assay [7] was inactive. Besides, the outcome in assay [8], in assay [9], in [11], in assay [13], in assay [15] and in [16] was inactive. Further, the potentiation in [14] is 25.7% (active).

Consider `O=C(c1sc2ccccc2c1Cl)N(Cc1cccs1)C1CCS(=O)(=O)C1` (stereo not given), for which the activation in assay [1] was 265% (active); in [2] it was 79% (active); in assay [10], 35% (active); in assay [12] it was 12% (active). For the same compound, the result in [3], in assay [4], in assay [5], in assay [6], in assay [7] and in [8] was inactive. Moreover, the call in assay [9], in [11], in assay [13], in assay [14], in assay [15] and in assay [16] was inactive.

With `CCN1C(=O)c2cccc3c(S(=O)(=O)Nc4ccccc4OC)ccc1c23`, the result in assay [1], in assay [2], in assay [3], in assay [4], in assay [5] and in [6] was inactive. For the same compound, the outcome in assay [7], in [8], in [9], in assay [10], in assay [11] and in assay [12] was inactive. For the same compound, the result in assay [13], in assay [14], in assay [15] and in assay [16] was inactive.

On to `Cc1ccc(C(=O)NC(=S)NNC(=O)c2ccccc2)cc1`, for which the outcome in assay [1], in assay [2], in [3], in assay [4], in [5] and in assay [6] was inactive. In addition, the outcome in assay [7], in assay [8], in assay [9], in assay [11], in [13] and in assay [14] was inactive. In addition, the outcome in [16] was inactive. The activation in assay [10] is 31.5% (active); in [12], 72.6% (active); in [15], 12.1% (active).

For `COc1ccc(-c2cc(C(=O)NCC(c3ccccc3)N(C)C)c3ccccc3n2)cc1OC` (stereo not given), the activation in assay [1] was 98% (active). Besides, the outcome in assay [2], in assay [3], in assay [4], in assay [5], in [6] and in [7] was inactive. Moreover, the result in assay [8], in [9], in assay [10], in assay [11], in [12] and in assay [13] was inactive. Further, the outcome in [14], in [15] and in assay [16] was inactive.
